Laboratory results taken from PubChem BioAssay (Tox21).
Unmarked numbers belong to inactive results. Records with an inconclusive call do not appear. A call without a number means that no potency is given here. The source made the active and inactive calls. Unless noted, calls come from the whole dose curve.

Assays:
[1] = target: Thyrotropin receptor (Homo sapiens) (UniProt P16473); assay: qHTS assay to identify small molecule agonists of the thyroid stimulating hormone receptor (TSHR) signaling pathway (AID 1224843); note: nearly all actives have a fitted effect of over 45% in size
Method in brief: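 Screening of the Tox21 10K collection used HEK293 cells engineered with TSHR at 800 cells per well. After a 30-min room-temperature compound exposure, HTRF cAMP reagents were added and fluorescence recorded 1 h later.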

[2] = qHTS assay to identify small molecule agonists of the hypoxia (HIF-1) signaling pathway - cell viability counter screen (AID 1224844); note: nearly all actives have a fitted effect of over 50% in size
Method in brief: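 Cells (HRE-bla ME-180, 2,000 per well) sat 5 hrs at 37C, got compound for 17 hrs, were read for CCF4-AM FRET, and were finally lysed with CellTiter-Glo for a 30 min room-temperature luminescence read.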

[3] = qHTS assay to identify small molecule agonists of H2AX (AID 1224845; active = well fitted activation curve with a large enough effect in the signal ratio in the repeat runs, not every such curve was filed as active; the % refers to the signal ratio)
Method in brief: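 Phospho-H2AX Ser139 measured by HTRF (ex 320 nm; em 665 and 620 nm) after 24 hr antibody incubation. Compounds, 15 concentrations, 0.76% DMSO, were applied to CHO-K1 cells for 3hr at 37C before lysis.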

[4] = qHTS assay to identify small molecule agonists of the hypoxia (HIF-1) signaling pathway (AID 1224846; active = well fitted activation curve with a large enough effect in the signal ratio in the repeat runs, not every such curve was filed as active; the % refers to the signal ratio)
Method in brief: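 A low-serum medium (0.5% dialyzed FBS) holding 2,000 HRE-bla ME-180 cells per well is preincubated for 5 hrs, dosed with compounds by pintool, and kept a further 17 hrs at 37C, 5% CO2 before CCF4-AM FRET detection of beta-lactamase.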

[5] = qHTS assay to identify small molecule agonists of H2AX - cell viability counter screen (AID 1224847); note: top concentration of the series differs between compounds; nearly all actives have a fitted effect of over 30% in size
Method in brief: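 Viability of CHO-K1 (wild type) cells after 3 hr compound exposure was measured by CellTiter-Glo luminescence.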

[6] = qHTS assay to identify small molecule antagonists of the estrogen related receptor (ERR) signaling pathway from Tox21 library (AID 1224848; active = well fitted curve in the direction sought with a large enough effect in the repeat runs; an effect the other way counts as inactive or inconclusive; note: nearly all actives have a fitted effect of over 50% in size)
Method in brief: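 Antagonist-mode screen of the Tox21 10K library in an NTP-provided ERR reporter cell line; 18 h compound exposure at 37 C, luminescence measured with ONE-Glo.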

[7] = qHTS assay to identify small molecule agonists of the estrogen related receptor (ERR) signaling pathway from Tox21 library (AID 1224849); conditions: ERR reporter cell line, ONE-Glo luciferase, 18 h; at 92.4 µM (top of the series) unless noted; note: nearly all actives have a fitted effect of over 15% in size
Method in brief: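 Screening used an NTP-provided ERR luciferase cell line. Compounds in DMSO were added 6 h after seeding and left 18 h at 37 C before a 30 min ONE-Glo step and luminescence reading.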

[8] = qHTS RealTime-Glo MT Cell Viability Assay in HepG2 cells - 24 hour (AID 1224867; active = well fitted curve in the direction sought with a large enough effect in the repeat runs; an effect the other way counts as inactive or inconclusive; note: nearly all actives have a fitted effect of over 50% in size)
Method in brief: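 HepG2 suspension premixed with RealTime-Glo reagents is plated at 600 cells per well and left 5 h at 37 C/5% CO2. Compounds in DMSO then go in, and bioluminescence reflecting viable cell number is recorded over 40 h.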

[9] = qHTS RealTime-Glo MT Cell Viability Assay in HEK293 cells - 32 hour (AID 1224868; active = well fitted curve in the direction sought with a large enough effect in the repeat runs; an effect the other way counts as inactive or inconclusive; note: top concentration of the series differs between compounds; nearly all actives have a fitted effect of over 50% in size)
Method in brief: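 Reads taken at 0, 8, 16, 24, 32 and 40 h from the same wells. HEK293 cells (600/well) carried RealTime-Glo reagents from seeding, with compound added after a 5 h settle at 37 C.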

[10] = A CellTox Green Cytotoxicity Assay to monitor cytotoxicity in HEK293 cells - 0 hour (AID 1224869; active = well fitted curve in the direction sought with a large enough effect in the repeat runs; an effect the other way counts as inactive or inconclusive; note: nearly all actives have a fitted effect of over 50% in size)
Method in brief: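 Fluorescence intensity, read at 0, 8, 16, 24, 32 and 40 h of compound treatment, reflected dye binding to DNA of dead HEK293 cells; compounds (23 nL, DMSO) were added 5 h after plating cells with reagent.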

Chain of Thyrotropin receptor (Homo sapiens) (P16473 whole entry, looked up): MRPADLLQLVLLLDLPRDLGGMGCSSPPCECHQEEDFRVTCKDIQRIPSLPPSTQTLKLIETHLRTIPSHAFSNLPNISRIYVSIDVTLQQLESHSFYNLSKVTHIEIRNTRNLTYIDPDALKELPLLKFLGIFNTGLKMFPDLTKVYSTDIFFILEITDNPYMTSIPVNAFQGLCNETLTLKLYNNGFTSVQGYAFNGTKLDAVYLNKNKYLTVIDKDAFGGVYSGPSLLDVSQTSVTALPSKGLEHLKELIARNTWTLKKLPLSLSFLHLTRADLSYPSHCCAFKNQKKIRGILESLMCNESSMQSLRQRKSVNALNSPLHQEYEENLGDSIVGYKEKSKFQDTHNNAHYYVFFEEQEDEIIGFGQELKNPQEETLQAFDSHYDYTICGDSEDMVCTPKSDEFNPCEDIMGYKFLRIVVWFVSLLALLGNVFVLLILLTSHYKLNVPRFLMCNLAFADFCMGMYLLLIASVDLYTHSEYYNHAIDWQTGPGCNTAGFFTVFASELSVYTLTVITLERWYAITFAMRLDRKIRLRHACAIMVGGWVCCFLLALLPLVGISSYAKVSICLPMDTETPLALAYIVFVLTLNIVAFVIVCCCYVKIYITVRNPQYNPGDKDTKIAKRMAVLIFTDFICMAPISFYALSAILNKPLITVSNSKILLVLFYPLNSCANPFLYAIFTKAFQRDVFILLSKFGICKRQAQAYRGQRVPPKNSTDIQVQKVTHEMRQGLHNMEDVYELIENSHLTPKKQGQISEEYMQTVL

For `OCCN(CCO)CCN(CCO)CCO`, the Potency [1] was “inactive”, the Potency [2] was “inactive” and the Potency [3] was “inactive”. For the same compound, the outcome [4] was “inactive”, the Potency [5] was “inactive” and the Potency [6] was “inactive”. For the same compound, the activity change, positive = activation [7] was -1.05%, the Potency [8] was “inactive” and the Potency [9] was “inactive”. For the same compound, the Potency [10] was “inactive”.
With `O=C(Cl)c1cccc([N+](=O)[O-])c1` the Potency [1] was “inactive”, the Potency [2] was “inactive” and the Potency [3] was “inactive”. For the same compound, the outcome [4] was “inactive”, the Potency [5] was “inactive” and the Potency [6] was “inactive”. For the same compound, the activity change, positive = activation [7] was 0.643%, the Potency [8] was “inactive” and the Potency [10] was “inactive”.
In the case of `C[C@]12C(=O)OC(=O)[C@H]1[C@H]1C=C[C@@H]2C1`, the Potency [1] is reported as “inactive”, the Potency [2] is reported as “inactive” and the Potency [3] is reported as “inactive”. The outcome [4] was “inactive”, the Potency [5] was “inactive” and the Potency [6] was “inactive”. For the same compound, the activity change, positive = activation [7] was 0.566%, the Potency [8] was “inactive” and the Potency [10] was “inactive”.
For `Cc1cccc(C)c1NC(=O)CN1CCCCCC1`, the Potency [1] was “inactive”, the Potency [2] was “inactive” and the Potency [3] was “inactive”. The outcome [4] was “inactive”, the Potency [5] was “inactive” and the Potency [6] was “inactive”. For the same compound, the activity change, positive = activation [7] was 0.669% [at 42.5 µM], the Potency [8] was “inactive” and the Potency [9] was “inactive”. For the same compound, the Potency [10] was “inactive”.
With `CC(Oc1c(Cl)cccc1Cl)C1=NCCN1` (stereo unspecified) the Potency [1] was “inactive”, the Potency [2] was “inactive” and the Potency [3] was “inactive”. For the same compound, the outcome [4] was “inactive”, the Potency [5] was “inactive” and the Potency [6] was “inactive”. The activity change, positive = activation [7] was -3.99% [at 42.5 µM], the Potency [8] was “inactive” and the Potency [9] was “inactive”. For the same compound, the Potency [10] was “inactive”.
For `COC(=O)c1ccc(OC)cc1`, the Potency [1] was “inactive”, the Potency [2] was “inactive” and the Potency [3] was “inactive”. The outcome [4] was “inactive”, the Potency [5] was “inactive” and the Potency [6] was “inactive”. For the same compound, the activity change, positive = activation [7] was 5.85%, the Potency [8] was “inactive” and the Potency [9] was “inactive”. The Potency [10] was “inactive”.
With `OC[C@H]1O[C@@H](O[C@H]2[C@H](O)[C@@H](O)[C@H](O)O[C@@H]2CO)[C@H](O)[C@@H](O)[C@H]1O` the Potency [1] was “inactive”, the Potency [2] was “inactive” and the Potency [3] was “inactive”. The outcome [4] was “inactive”, the Potency [5] was “inactive” and the Potency [6] was “inactive”. For the same compound, the Potency [8] was “inactive”, the Potency [9] was “inactive” and the Potency [10] was “inactive”.
With `C=O` the Potency [1] was “inactive”, the Potency [2] was “inactive” and the Potency [3] was “inactive”. For the same compound, the outcome [4] was “inactive”, the Potency [5] was “inactive” and the Potency [6] was “inactive”. The activity change, positive = activation [7] was 0.267%, the Potency [8] was “inactive” and the Potency [9] was “inactive”. For the same compound, the Potency [10] was “inactive”.
For `CCCCNCCCC`, the Potency [1] was “inactive”, the Potency [2] was “inactive” and the Potency [3] was “inactive”. For the same compound, the outcome [4] was “inactive”, the Potency [5] was “inactive” and the Potency [6] was “inactive”. For the same compound, the activity change, positive = activation [7] was 0.877%, the Potency [8] was “inactive” and the Potency [9] was “inactive”.
With `O=c1[nH]cnc2c1ncn2[C@@H]1O[C@H](CO)[C@@H](O)[C@H]1O` the Potency [1] was “inactive”, the Potency [2] was “inactive” and the Potency [3] was “inactive”. The outcome [4] was “inactive”, the Potency [5] was “inactive” and the Potency [6] was “inactive”. The activity change, positive = activation [7] was 2.74% [at 42.5 µM] and the Potency [8] was “inactive”.
In the case of `CC(C)S`, the Potency [1] is reported as “inactive”, the Potency [2] is reported as “inactive” and the Potency [3] is reported as “inactive”. For the same compound, the outcome [4] was “inactive”, the Potency [5] was “inactive” and the Potency [6] was “inactive”. The activity change, positive = activation [7] was 3.07%, the Potency [8] was “inactive” and the Potency [9] was “inactive”. For the same compound, the Potency [10] was “inactive”.
For `CO[Si](C)(C)OC`, the Potency [1] was “inactive”, the Potency [2] was “inactive” and the Potency [3] was “inactive”. For the same compound, the outcome [4] was “inactive”, the Potency [5] was “inactive” and the Potency [6] was “inactive”. The activity change, positive = activation [7] was 4.8%, the Potency [8] was “inactive” and the Potency [9] was “inactive”. The Potency [10] was “inactive”.
With `CCOC(=O)c1ccccc1O` the Potency [1] was “inactive”, the Potency [2] was “inactive” and the Potency [3] was “inactive”. The outcome [4] was “inactive”, the Potency [5] was “inactive” and the Potency [6] was “inactive”. For the same compound, the activity change, positive = activation [7] was 1.87% [at 42.5 µM], the Potency [8] was “inactive” and the Potency [9] was “inactive”. For the same compound, the Potency [10] was “inactive”.
In the case of `CCOC(=O)c1cc(=O)c2c(OCC(COc3cccc4oc(C(=O)OCC)cc(=O)c34)OC(=O)[C@@H](N)CCCCN)cccc2o1`, the Potency [1] is reported as “inactive”, the Potency [2] is reported as “inactive” and the Potency [3] is reported as “inactive”. For the same compound, the outcome [4] was “inactive”, the Potency [5] was “inactive” and the Potency [6] was “inactive”. For the same compound, the activity change, positive = activation [7] was 8.23% [at 42.5 µM], the Potency [9] was “inactive” and the Potency [10] was “inactive”.
Work on `O=C(O)c1ccccc1Nc1cc(Cl)ccc1C(=O)O` yielded an activation [1] of -5.91% [at 19 µM], an activity change, negative = cytotoxicity [2] of 5.17% [at 15.8 µM] and an activation (H2AX phosphorylation) [3] of 5.25% [at 31.6 µM]. It also gave an activation [4] of -1.19% [at 15.8 µM], an activity change, negative = cytotoxicity [5] of 9.56% [at 31.6 µM] and an activity, negative = inhibition [6] of -10.4% [at 19 µM]. The activity change, positive = activation [7] was -5.59% [at 19 µM] and the cytotoxicity [10] was 1.27% [at 15.8 µM].
With `CC(C)C(=O)OC/C=C/c1ccccc1` the Potency [1] was “inactive”, the Potency [2] was “inactive” and the Potency [3] was “inactive”. For the same compound, the outcome [4] was “inactive”, the Potency [5] was “inactive” and the Potency [6] was “inactive”. The activity change, positive = activation [7] was 4.91%, the Potency [8] was “inactive” and the Potency [10] was “inactive”.
In the case of `O=C(CCCl)NCc1ccccc1`, the Potency [1] is reported as “inactive”, the Potency [2] is reported as “inactive” and the Potency [3] is reported as “inactive”. For the same compound, the outcome [4] was “inactive”, the Potency [5] was “inactive” and the Potency [6] was “inactive”. For the same compound, the activity change, positive = activation [7] was 5.97% [at 42.5 µM], the Potency [8] was “inactive” and the Potency [9] was “inactive”. For the same compound, the Potency [10] was “inactive”.
For `CCOc1ccc(OCC)c(Cl)c1`, the Potency [1] was “inactive”, the Potency [2] was “inactive” and the Potency [3] was “inactive”. The outcome [4] was “inactive”, the Potency [5] was “inactive” and the Potency [6] was “inactive”. The activity change, positive = activation [7] was 4.33%, the Potency [8] was “inactive” and the Potency [10] was “inactive”.
In the case of `Cc1ccc(C)c(N)c1`, the Potency [1] is reported as “inactive”, the Potency [2] is reported as “inactive” and the Potency [3] is reported as “inactive”. For the same compound, the outcome [4] was “inactive”, the Potency [5] was “inactive” and the Potency [6] was “inactive”. For the same compound, the Potency [8] was “inactive”, the Potency [9] was “inactive” and the Potency [10] was “inactive”.
With `CCCCCCCCCCCCCCCCOP(=O)([O-])OCC[N+](C)(C)C` the Potency [1] was “inactive”, the Potency [2] was “inactive” and the Potency [3] was “inactive”. For the same compound, the outcome [4] was “inactive”, the Potency [5] was “inactive” and the Potency [6] was “inactive”. The Potency [8] was “inactive” and the Potency [9] was “inactive”.
For `CCCCCCCCCC#N`, the Potency [1] was “inactive”, the Potency [2] was “inactive” and the Potency [3] was “inactive”. For the same compound, the outcome [4] was “inactive”, the Potency [5] was “inactive” and the Potency [6] was “inactive”. For the same compound, the activity change, positive = activation [7] was -15.2%, the Potency [8] was “inactive” and the Potency [9] was “inactive”. For the same compound, the Potency [10] was “inactive”.
With `CC(C)C[C@H](NC(=O)OCC1c2ccccc2-c2ccccc21)C(=O)O` the Potency [1] was “inactive”, the Potency [2] was “inactive” and the Potency [3] was “inactive”. The outcome [4] was “inactive”, the Potency [5] was “inactive” and the Potency [6] was “inactive”. For the same compound, the activity change, positive = activation [7] was 147% (active), the Potency [8] was “inactive” and the Potency [9] was “inactive”. The Potency [10] was “inactive”.
